Luc counter = Counterscreen for Luciferase (Kinase-Glo TM) Inhibition | Luciferin 4-monooxygenase (Photuris pensylvanica), Q27757 | Kinase-Glo luciferase, ATP luminescence, 8 min | Potency, µM (titrated, usually from 38.3 µM), actives largely listed as inhibitors | hit rate 0.28% among 200,000 | AID 1379, 2008; note: nearly all actives have a fitted effect of over 60% in size
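Compound is pinned into ATP-containing buffer (10 uM ATP, imidazole pH 7.2, 7 mM MgCl2). Kinase-Glo luciferase reagent is then added. Light output is recorded following an 8-min room-temperature incubation.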
NPC1 promoter act = qHTS Assay for NPC1 Promoter Activators. Huh7 NPC1 promoter luciferase reporter, 24 h. Potency, µM (doses to about 9.22 µM), actives largely listed as activators. hit rate 2.4% among 320,000; note: nearly all actives have a fitted effect of over 60% in size
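Readout is luciferase luminescence, reflecting NPC1 promoter activation in stably transfected Huh7 cells after 24 h compound exposure at 37 °C in reduced-serum medium with 10% FBS.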
SMN2 splice up = qHTS Assay for Enhancers of SMN2 Splice Variant Expression; HEK293 SMN2-luciferase splicing reporter, luminescence, 30-36 h; Potency, µM (top dose mostly 46.1 µM), actives largely listed as activators; hit rate 2.8% among 210,000; note: nearly all actives have a fitted effect of over 55% in size
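qHTS luciferase splicing reporter: luminescence rises when SMN2 exon 7 is included in transfected HEK293 cells. Compound exposure lasted 30-36 h at 37C, with 4.5 mM final sodium butyrate as control, followed by a ONE-Glo read.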
Rab9 promoter act = qHTS Assay for Rab9 Promoter Activators | Huh7 Rab9 promoter-luciferase reporter, luminescence, 24 h | Potency, µM (doses to about 9.22 µM), hits mostly activators | hit rate 2.8% among 320,000 | AID 485297, 2010; note: nearly all actives have a fitted effect of over 60% in size
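Luminescence from Amplite-detected luciferase (10 minutes, ambient) reports Rab9 promoter activation. Before that, stable Rab9-luciferase Huh7 cells (1500/well, reduced-serum OP-MEM I plus 10% FBS) were exposed to compound for 24 hours at 37C.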
FLuc modulator = qHTS profiling assay for firefly luciferase inhibitor/activator using purifed enzyme and Km concentrations of substrates (counterscreen for miR-21 project); Luciferin 4-monooxygenase (Photinus pyralis), P08659; Potency, µM (highest dose often 57.5 µM), hits mostly inhibitors; purified FLuc, Km substrates, luminescence inhibition; AID 588342, 2011; hit rate 6.9% among 360,000; note: nearly all actives have a fitted effect of over 55% in size
Target sequence (P08659 whole entry, looked up): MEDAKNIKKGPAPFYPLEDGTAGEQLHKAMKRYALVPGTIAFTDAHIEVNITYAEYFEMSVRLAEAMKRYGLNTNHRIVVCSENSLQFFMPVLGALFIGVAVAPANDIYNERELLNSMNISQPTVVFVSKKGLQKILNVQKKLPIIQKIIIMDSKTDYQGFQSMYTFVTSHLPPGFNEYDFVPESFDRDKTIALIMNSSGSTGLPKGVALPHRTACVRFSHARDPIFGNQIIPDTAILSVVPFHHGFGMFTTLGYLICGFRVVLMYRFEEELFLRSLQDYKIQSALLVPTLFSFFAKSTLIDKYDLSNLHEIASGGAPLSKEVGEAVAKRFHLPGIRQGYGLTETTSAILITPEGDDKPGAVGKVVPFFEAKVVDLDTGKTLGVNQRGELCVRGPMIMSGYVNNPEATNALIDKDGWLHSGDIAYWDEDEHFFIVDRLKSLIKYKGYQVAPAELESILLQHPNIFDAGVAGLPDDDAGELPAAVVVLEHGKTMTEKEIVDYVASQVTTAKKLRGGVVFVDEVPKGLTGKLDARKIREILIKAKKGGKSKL
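Purified P. pyralis luciferase, 10 nM final, with Km-level 10 uM D-luciferin and 10 uM ATP in 50 mM Tris acetate pH 7.5, 10 mM Mg acetate, 0.01% Tween-20, 0.05% BSA; 6-point qHTS titration about 60 µM downward; luminescence read.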
ELG1 genotoxic = qHTS screen for small molecules that induce genotoxicity in human embryonic kidney (HEK293T) cells expressing luciferase-tagged ELG1 | Potency, µM (top dose mostly 46 µM), usual class: activators | HEK293T ELG1-luciferase reporter, luminescence, 16 h | AID 504466, 2011 | hit rate 1.3% among 330,000; note: nearly all actives have a fitted effect of over 60% in size
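Screening used a luciferase reporter fused to human ELG1 in HEK293T cells. Luminescence was read on a CCD plate imager after 16 hr exposure and 30 min ONE-Glo incubation.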
A number is an active result; . = inactive; ? = inconclusive; / = no result given; [ ] = dose if it differs, or a comment. Most compounds without a hit are left out; they make up all but 7.4% or so of the library. Calls come from the whole dose curve; as a rule, active = well fitted curve in the direction sought with a large enough effect; inconclusive = small, poorly fitted or top-dose-only effect, or another doubt; inactive = no such curve, though single readings can be large; an effect the other way counts as inactive or inconclusive.

SMILES | Luc counter | NPC1 promoter act | SMN2 splice up | Rab9 promoter act | FLuc modulator | ELG1 genotoxic
Nc1ccc(O)c2c1C(=O)c1ccccc1C2=O | 13µM | . | . | . | ? | .
Cn1nccc1C(=O)OCC(=O)Nc1ccccc1Cl | / | . | / | . | . | .
Cn1cc(CNC(=O)c2cnn3c2NC(=C2CC2)C=C3C(F)F)cn1 | / | / | / | / | . | /
CCc1ccc(-n2c(C)cc(/C=N/NC(=O)c3ccncc3)c2C)cc1 | . | . | . | . | 12µM | .
Cc1cccc(-c2noc(C3CCCCC3)n2)c1 | . | / | . | / | 3µM | /
CCc1ccc(NC(=O)CSc2ccnc(=O)[nH]2)cc1 | / | / | / | / | . | /
Cc1ccc2c(c1)NC(=O)c1cccnc1N2 | . | 3.16µM | 11.2µM | ? | 12µM | ?
COC(=O)N1CCC2(CCN(Cc3ccccc3)CC2)CC1 | . | / | . | / | / | /
Cc1nnc(NC(=O)C2CSC3(C)CCC(=O)N23)s1 (stereo not drawn) | / | . | / | . | . | .
O=C(N/N=C/C(Cl)=C\c1ccccc1)c1ccco1 | / | 2.5µM | / | 2.5µM | 4.8µM | ?
Cc1ccc(Nc2nc(N)[nH]c(=O)c2N=O)cc1 | / | . | / | . | . | .
O=[N+]([O-])c1cccc(-c2ccc(C(=S)N3CCOCC3)o2)c1 | . | 2.8µM | 11µM | 1.1µM | 3µM | ?
O=C(Nc1cccc(Cl)c1)Nc1nc(-c2ccc(Cl)cc2)cs1 | . | . | . | . | . | .
Cc1ccc(C(=O)OCC(=O)c2cc(C)n(CC3CCCO3)c2C)cc1 (stereo not drawn) | . | 2.2µM | . | 2.2µM | 4.3µM | ?
COc1ccccc1N1CCN(/N=C/c2cccc(Cl)c2)CC1 | / | 3.2µM | / | 2.2µM | 12µM | 16µM
c1ccc(C2=NNC(=NCc3ccc4c(c3)OCO4)SC2)cc1 | / | ? | / | ? | 27µM | .
O=C(CN1CCN(Cc2ccc(F)cc2)C1=O)NCc1ccccc1 | / | / | . | / | . | /
O=C(NNC1=C(C(=O)C(F)(F)F)CCC1)c1ccccc1Cl | . | . | . | . | . | .
Cc1ccccc1NC(=O)Nc1ccc2c(c1)CCC2 | / | 2.82µM | / | 2.51µM | 2.39µM | ?
COc1ccc(/C=N/NC(=O)CN2CCCC2)cc1 | / | . | / | . | . | .
O=C(NCC1CCCO1)C1CC(=O)N(c2ccccc2)C1 (stereo not drawn) | / | . | / | . | . | .
CC(=O)Nc1ccc(-c2cc(-c3ccccc3)nc(-c3ccccc3)n2)cc1 | . | . | .[1.84 µM] | . | . | .
O=C(O)c1ccc(Nc2nc(-c3ccccc3)nc3ccccc23)cc1 | / | . | / | . | 21.3µM | .
Cc1onc(-c2c(F)cccc2Cl)c1C(=O)Nc1nc2ccccc2[nH]1 | . | . | . | . | . | .
CCOC(=O)C1CCCN(C(=O)c2cc(-c3ccc(C)cc3)nc3ccccc23)C1 (stereo not drawn) | . | . | . | . | 4.8µM | .
SMILES | Luc counter | NPC1 promoter act | SMN2 splice up | Rab9 promoter act | FLuc modulator | ELG1 genotoxic
COc1ccc(OC)c(NC2=C(c3ccccc3)C(=O)c3ccccc32)c1 | / | / | . | / | . | /
Cc1ccc(CNc2ccc3c(c2)ncn3C)cc1 | . | 3.16µM | 17.8µM | 2µM | 12µM | 8.2µM
CCc1ccccc1NC(=O)COc1ccc2c(c1)OCO2 | . | . | . | . | . | .
CCOC(=O)c1ccc(NC(=O)C2CCCO2)cc1 (stereo not drawn) | . | ? | . | 6.31µM | ? | .
O=C(CSc1ccccn1)Nc1ccc2c(c1)OCCO2 | / | 3.98µM | / | 2.51µM | 8.49µM | ?
COc1ccc(OCC(=O)N2N=C(C(F)F)CC2(O)C(F)F)cc1 (stereo not drawn) | . | . | . | . | . | .
Cc1cccc(C)c1NC(=O)c1oc2ccc3c(c2c1C)C(=O)CC(C)(C)O3 | / | / | / | / | . | /
CCOc1ccc(N/C=C/C(=O)c2ccccc2)c([N+](=O)[O-])c1 | 11µM | 0.1µM | 0.56µM | 0.1µM | 0.12µM | ?
C/C(=N\NC(=O)COc1ccc(C(C)(C)C)cc1)c1ccc(OC(F)F)cc1 | . | . | . | . | ? | .

Source: PubChem BioAssay
